Source: PubChem BioAssay (National Center for Advancing Translational Sciences (NCATS))
A selection: hits, their analogues and other compounds. The true share with any hit is near 11%.
HEK293 tox: Cytotoxic Profiling in HEK 293 Cell Line of Diverse Libraries Using Quantitative High-Throughput Screening; HEK 293 viability, ATP luminescence (CellTiter-Glo), 48-72 h; Potency, µM (highest dose often 115 µM), actives largely listed as inhibitors; AID 1345083, 2018; 94,000 compounds, 6.6% hits; also: nearly all actives have a fitted effect of over 60% in size
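qHTS cytotoxicity; HEK 293, 250 cells/well; compound pinned; 48 or 72 hr, 37 degree Celsius, 5% CO2, 95% humidity; CellTiter-Glo, 10 min RT; luminescence (ATP).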
Luciferase inh: Firefly luciferase inhibition profiling of diverse chemical library using quantitative high-throughput screening | Luciferin 4-monooxygenase (Photinus pyralis), P08659 | Potency, µM (highest dose often 115 µM), hits mostly inhibitors | purified P. pyralis luciferase, luminescence, biochemical | AID 1347043, 2019 | 76,000 compounds, 2.5% hits; also: nearly all actives have a fitted effect of over 65% in size
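Biochemical qHTS: compound (6-point titration) added to 10uM D-luciferin plus 10uM ATP in Tris acetate pH 7.5 buffer with Mg, Tween-20 and BSA, then purified enzyme at 10nM; light output imaged.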
NIH3T3 tox: Cytotoxic Profiling in NIH 3T3 Cell Line of Diverse Libraries Using Quantitative High-Throughput Screening; Potency, µM (top dose mostly 96.7 µM), hits mostly inhibitors; NIH 3T3 viability, CellTiter-Glo ATP luminescence, 48-72 h; 94,000 compounds, 4.3% hits; AID 1345082, 2018; also: nearly all actives have a fitted effect of over 55% in size
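Viability of NIH 3T3 cells after 48 or 72 hr compound treatment at 37 °C was assessed by CellTiter-Glo, with luminescence imaged following a 10 min room-temperature step.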
hNpr1 antagonist: Natriuretic polypeptide receptor (hNpr1) antagonism - Primary qHTS | 76,000 compounds, 1.6% hits | HEK293 hNpr1 GloSensor cGMP, ANP-stimulated luminescence | Atrial natriuretic peptide receptor 1 (Homo sapiens), P16066 | Potency, µM (top dose mostly 46.3 µM), most hits filed as inhibitors; calls by dose curve; also: nearly all actives have a fitted effect of over 60% in size
Target sequence (P16066 whole entry, looked up): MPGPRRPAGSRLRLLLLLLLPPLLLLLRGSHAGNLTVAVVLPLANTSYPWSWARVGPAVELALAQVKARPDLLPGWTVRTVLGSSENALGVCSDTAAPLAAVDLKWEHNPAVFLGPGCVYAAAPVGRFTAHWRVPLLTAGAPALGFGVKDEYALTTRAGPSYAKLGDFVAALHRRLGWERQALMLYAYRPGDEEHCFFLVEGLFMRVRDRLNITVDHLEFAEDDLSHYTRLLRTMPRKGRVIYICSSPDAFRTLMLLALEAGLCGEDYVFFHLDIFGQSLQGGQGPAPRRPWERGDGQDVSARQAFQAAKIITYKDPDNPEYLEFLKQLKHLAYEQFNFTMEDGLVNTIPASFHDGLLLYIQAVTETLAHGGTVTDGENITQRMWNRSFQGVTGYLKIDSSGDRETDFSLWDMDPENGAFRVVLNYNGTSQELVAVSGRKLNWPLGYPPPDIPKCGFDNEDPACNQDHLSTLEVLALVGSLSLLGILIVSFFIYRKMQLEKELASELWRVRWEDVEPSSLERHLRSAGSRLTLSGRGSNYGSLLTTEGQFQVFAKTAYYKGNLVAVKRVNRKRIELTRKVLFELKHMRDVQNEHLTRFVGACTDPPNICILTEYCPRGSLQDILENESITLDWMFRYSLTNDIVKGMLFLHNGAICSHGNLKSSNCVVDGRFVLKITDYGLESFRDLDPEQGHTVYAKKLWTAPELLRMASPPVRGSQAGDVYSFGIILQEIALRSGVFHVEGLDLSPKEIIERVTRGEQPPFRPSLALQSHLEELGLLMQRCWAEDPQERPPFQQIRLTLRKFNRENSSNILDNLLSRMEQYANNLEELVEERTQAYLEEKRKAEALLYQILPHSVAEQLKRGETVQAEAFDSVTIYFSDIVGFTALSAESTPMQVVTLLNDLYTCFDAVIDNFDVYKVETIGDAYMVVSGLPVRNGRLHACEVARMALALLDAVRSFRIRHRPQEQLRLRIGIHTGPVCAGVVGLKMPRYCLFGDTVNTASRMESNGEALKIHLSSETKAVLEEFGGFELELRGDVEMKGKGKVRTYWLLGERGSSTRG
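HEK293 cells stably expressing human Npr1 and cGMP GloSensor pGS-40F, loaded 2 h with 2% GloSensor reagent, given compound 30 min at room temperature. Luminescence read before and 20 min after 0.1 nM hNppA.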
Each line names hits and unclear results; the compound was inactive in the other large screens. Unless noted, calls follow the shape of the dose curve; as a rule, active = well fitted curve in the direction sought with a large enough effect; inconclusive = small, poorly fitted or top-dose-only effect, or another doubt; inactive = no such curve, though single readings can be large; an effect the other way counts as inactive or inconclusive.

Cc1ccc(-c2ncc3c(n2)OCCN(c2ccccc2)C3=O)cc1F	HEK293 tox inconclusive, Luciferase inh inconclusive, NIH3T3 tox inconclusive, hNpr1 antagonist 7.1µM
O=S(=O)(c1ccccc1Cl)N1CCCC(CO)(Cc2cccc(Cl)c2)C1 (stereo not drawn)	HEK293 tox 25.1µM, NIH3T3 tox inconclusive
CC(Cn1cccn1)C(=O)N1CCc2onc(-c3ccc(F)c(F)c3)c2C1 (stereo not drawn)	HEK293 tox inconclusive
CCN1c2cc(C(=O)Nc3ccc(OC)cc3)ccc2C(=O)N2CCCCCC21 (stereo not drawn)	HEK293 tox inconclusive, NIH3T3 tox inconclusive
COCCNC(=O)[C@@H](C)C1CC[C@@]2(C)Cc3sc(NC(=O)CN(C)C)nc3[C@@H](C)[C@@H]2[C@H]1O (stereo partly drawn)	Luciferase inh 20µM
O=C(c1nccc2ccccc12)N1CCc2c(nc(-c3ccccc3)[nH]c2=O)C1	HEK293 tox 25.1µM, NIH3T3 tox inconclusive
CN(C)c1cccc(C(=O)NC2CCCN(c3cc(-c4ccccc4)[nH]n3)C2)c1 (stereo not drawn)	HEK293 tox inconclusive, Luciferase inh 35.5µM, NIH3T3 tox inconclusive
COCCNc1ncc(-c2ccsc2)c2c1OCC2	HEK293 tox inconclusive, Luciferase inh 22µM, NIH3T3 tox inconclusive
Cc1ccc(-c2cn3c(n2)CO[C@@H](CNS(C)(=O)=O)C3)cc1	none
COc1cccc(CCC2CCCN(C(=O)c3ccoc3C)C2)c1 (stereo not drawn)	HEK293 tox 32µM, NIH3T3 tox inconclusive
COc1ncccc1-c1nccc2c(=O)cc(N(C)C3CCOCC3)oc12	NIH3T3 tox inconclusive
CC(=O)c1ccc(NC(=O)N2Cc3[nH]cnc3C[C@H]2c2nc(-c3ccccc3)no2)cc1	none
COc1ccc(-c2cc(C[C@H]3CNCC[C@H]3CC(=O)NCc3cccs3)no2)cc1	HEK293 tox 56.2µM, NIH3T3 tox 89.1µM
C[C@@H]1C(=O)O[C@H]2[C@H]1CC[C@@]1(C)Cc3sc(Nc4ccc(C(=O)O)cc4)nc3[C@@H](C)[C@H]21	Luciferase inh 1µM, hNpr1 antagonist 12.6µM
CCCN[C@H]1C[C@@H](Cc2cc(COc3ccccc3)on2)C1(C)C	HEK293 tox inconclusive, NIH3T3 tox inconclusive
COCCCNC(=O)c1cc(-c2ccsc2)nc2c1cnn2C	NIH3T3 tox inconclusive (no result: Luciferase inh, hNpr1 antagonist)
CN1Cc2ccc(NCc3ccccc3)nc2C(C)(C(=O)NCCOc2ccccc2)C1 (stereo not drawn)	HEK293 tox inconclusive, Luciferase inh 63µM, NIH3T3 tox inconclusive, hNpr1 antagonist inconclusive
CCc1nc2c(c(-c3ccc(OC)cc3)n1)CCN(C(=O)c1ccccc1F)CC2	NIH3T3 tox 40µM (no result: Luciferase inh, hNpr1 antagonist)
O=C(Nc1ccc(Cl)cc1)N1CCCC(C(=O)N2CCCC(c3nc4ncccc4[nH]3)C2)C1 (stereo not drawn)	HEK293 tox inconclusive, NIH3T3 tox 22µM (no result: Luciferase inh, hNpr1 antagonist)
CCN1c2cc(C(=O)Nc3cccc(SC)c3)ccc2C(=O)N2CCCCC21 (stereo not drawn)	HEK293 tox 22.4µM, NIH3T3 tox inconclusive
CN(C)C[C@@H]1CN(C)C[C@H]1NS(=O)(=O)c1ccc(Br)cc1	none
COc1ccc(CNC(=O)C[C@@H]2CCNC[C@@H]2Cc2cc(COc3ccccc3)on2)cc1	HEK293 tox inconclusive, NIH3T3 tox 25µM
COCC1CN(C2CCC2)CC12CCN(Cc1cccc(OC)c1OC)CC2 (stereo not drawn)	HEK293 tox 44.7µM, NIH3T3 tox inconclusive
COc1cccc(CC(=O)N2CCC3(CCC3OC)CC2)c1 (stereo not drawn)	none (no result: Luciferase inh, hNpr1 antagonist)
COC(=O)CNC(=O)c1nc2cccnc2n(Cc2ccccc2OC)c1=O	none (no result: Luciferase inh, hNpr1 antagonist)
O=C(NCc1ccccc1)C1CCN(C(=O)c2ncn3c2COC(c2ccc(F)cc2)C3)CC1 (stereo not drawn)	Luciferase inh inconclusive
CCOC(=O)N1CCC(=O)N(C)C[C@H]2COc3ccc(C)cc3[C@H]21	NIH3T3 tox inconclusive (no result: Luciferase inh, hNpr1 antagonist)
CCc1nc2c(c(-c3ccc(Cl)cc3)n1)CCN(Cc1ccc(C(F)(F)F)cc1)CC2	HEK293 tox 50µM
